Laboratory results taken from PubChem BioAssay (NCI).
This is part of a sample that, as a whole, favours compounds with a hit. Of some 83,000 tested, about 20% had one in any assay.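 Treatment: one concentration, 48 hours, 96-well format. Scoring: percent growth, with anything below 10 considered active.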 Calls of active or inactive are those of the source.

Key:
Test in all cases: NCI-60 one-dose screen, 48 h (100 = growth as untreated, 0 = no growth, -100 = all killed)
Details in all cases: 10 µM unless noted
BT-549 breast = system: BT-549 breast
MDA-MB-435 melanoma = system: MDA-MB-435 melanoma
SW-620 colon = system: SW-620 colon
MCF7 breast = system: MCF7 breast
HCT-116 colon = system: HCT-116 colon
HCC-2998 colon = system: HCC-2998 colon
KM12 colon = system: KM12 colon

Measured: growth

O=C(c1ccc(O)cc1)[C@@H]1[C@@H]2CCCN2[C@@]2(C(=O)N(C(=O)c3ccc(F)cc3)c3ccccc32)[C@H]1c1ccc(F)cc1
inactive: BT-549 breast 98.5% | MDA-MB-435 melanoma 88.1% | SW-620 colon 113% | MCF7 breast 86.3% | HCT-116 colon 91.4% | HCC-2998 colon 108% | KM12 colon 100%

COC[C@]12CC[C@@H](C)[C@H](C)[C@H]1C1=CC[C@@H]3[C@@]4(C)CCCNC(C)(C)[C@@H]4CC[C@@]3(C)[C@]1(C)CC2
inactive: BT-549 breast 66.1% | HCC-2998 colon 20.1% | KM12 colon 19.3%
active: MDA-MB-435 melanoma 9.61% | SW-620 colon -42.1% | MCF7 breast -33.2% | HCT-116 colon 5.39%

CN1C(=O)N(C)C2C1NN=c1s/c(=C\c3ccccn3)c(=O)n12 (stereo not given)
inactive: BT-549 breast 99.2% | MDA-MB-435 melanoma 88.5% | SW-620 colon 99.3% | MCF7 breast 91.9% | HCT-116 colon 108% | HCC-2998 colon 104% | KM12 colon 91.6%

Cc1ccc(NC(=O)c2ccc(CN3CCN(C)CC3)c(I)c2)cc1Oc1ccc(-c2[nH]nc3ncnc(N)c23)cc1
active: MDA-MB-435 melanoma -67.5% | SW-620 colon -67.3% | MCF7 breast -27% | HCT-116 colon -26.6%
inactive: BT-549 breast 103% | HCC-2998 colon 108% | KM12 colon 20.7%

COc1cc2cc(Oc3ccc(NC(=O)Nc4cccc(C(F)(F)F)c4)cc3)c(C)nc2cc1OCCN(C)C
inactive: BT-549 breast 119% | MDA-MB-435 melanoma 96.6% | SW-620 colon 111% | MCF7 breast 69.2% | HCT-116 colon 82.8% | HCC-2998 colon 105% | KM12 colon 98.2%

O=C(Nc1cc(F)cc2cccnc12)c1cnc(N2CCOCC2)cn1
active: MCF7 breast 2.58% | HCT-116 colon 9.63%
inactive: BT-549 breast 72.4% | MDA-MB-435 melanoma 90.9% | SW-620 colon 51.3% | HCC-2998 colon 107% | KM12 colon 99.1%

CCc1ccc(NC(=O)N[C@@H](Cc2cccc(F)c2)C(=O)N[C@@H]2C(=O)N3CCC[C@H]3C(=O)N3CCCC[C@H]3C(=O)N[C@@H](CO)C(=O)N3C[C@H](C)C[C@H]3C(=O)O[C@H]2C)c(F)c1
inactive: BT-549 breast 28.5% | SW-620 colon 34.6% | MCF7 breast 14.9% | HCT-116 colon 10.8% | HCC-2998 colon 24.1% | KM12 colon 37.8%

O=S(=O)(NCCCNc1nccc(-n2cnc3ccccc32)n1)c1ccc(F)cc1
inactive: BT-549 breast 34.9% | MDA-MB-435 melanoma 64.6% | SW-620 colon 96.2% | MCF7 breast 63.7% | HCT-116 colon 58.7% | HCC-2998 colon 102% | KM12 colon 48.9%

O=S(=O)(Nc1ccc(C2CC2)cc1)c1ccc(-c2cnc(C3CC3)o2)cc1
inactive: BT-549 breast 76.3% | SW-620 colon 33.8% | MCF7 breast 33.3% | HCT-116 colon 48.5% | HCC-2998 colon 91.1% | KM12 colon 48.3%

O=C1Nc2ccc(Cl)cc2/C1=C/c1ccc(OCc2ccc(Br)cc2F)cc1
inactive: BT-549 breast 129% | SW-620 colon 97.8% | MCF7 breast 87.5% | HCT-116 colon 96.7% | HCC-2998 colon 112% | KM12 colon 101%

C=C1C(=O)O[C@@H]2C[C@@H](C)CCC(=O)[C@](C)(OC(C)=O)C[C@H](OC(=O)/C(C)=C\C)[C@@H]12
inactive: BT-549 breast 80.3% | MDA-MB-435 melanoma 65.9% | SW-620 colon 45.7% | MCF7 breast 35.1% | HCT-116 colon 25.3% | KM12 colon 91.6%

CCC(C)[C@H]1OC(=O)[C@H](C(C)C)N(C)C(=O)[C@@H](C(C)C)OC(=O)[C@H](C(C)C)N(C)C(=O)[C@@H](C(C)CC)OC(=O)[C@H](C(C)C)N(C)C1=O (stereo not given in full)
inactive: MDA-MB-435 melanoma 16.1% | SW-620 colon 17.3% | HCC-2998 colon 23.4% | KM12 colon 15.7%
active: BT-549 breast 0.725% | MCF7 breast 8.27% | HCT-116 colon 8.58%

Cn1nc(Nc2ccccc2)c(C(=O)NN)c1N
inactive: BT-549 breast 129% | SW-620 colon 99.8% | MCF7 breast 89.7% | HCT-116 colon 113% | HCC-2998 colon 107% | KM12 colon 99.4%

Oc1ccccc1-c1nnc(SCc2ccc(O)c3ncccc23)o1
active: MCF7 breast 6.74%
inactive: BT-549 breast 32.3% | MDA-MB-435 melanoma 18.5% | SW-620 colon 28.2% | HCT-116 colon 10.5% | HCC-2998 colon 46% | KM12 colon 29.3%

O=C(NNc1nc2cc(F)c(F)cc2n2cccc12)c1ncccn1
inactive: BT-549 breast 36.8% | MDA-MB-435 melanoma 26.1% | SW-620 colon 26.4% | MCF7 breast 16.9% | HCT-116 colon 31.2% | HCC-2998 colon 62.4% | KM12 colon 25.6%

C#CCOc1ccc(C(Nc2ccc(Cl)cc2)c2nnnn2C2CCCCC2)cc1 (stereo not given)
inactive: BT-549 breast 85.7% | MDA-MB-435 melanoma 98% | SW-620 colon 94.2% | MCF7 breast 75.5% | HCT-116 colon 61.4% | HCC-2998 colon 98.7% | KM12 colon 95.9%

COc1c([C@@H](CC(C)C)OC(C)=O)ccc2c1C(=O)OCc1cc(C)cc(O)c1O2
inactive: BT-549 breast 31.3% | MDA-MB-435 melanoma 30% | SW-620 colon 20% | HCT-116 colon 12.3% | HCC-2998 colon 35% | KM12 colon 30.7%

O=C1Nc2ccc(Br)cc2/C1=N\c1nnc(-c2ccc(Cl)cc2)o1
active: MDA-MB-435 melanoma -20.7%
inactive: BT-549 breast 63.1% | SW-620 colon 16.5% | MCF7 breast 34.9% | HCT-116 colon 49.2% | HCC-2998 colon 96.2% | KM12 colon 70%

Nc1cc(F)ccc1NC(=O)c1ccc(NC(=O)C/C=C/c2cccnc2)cn1
active: HCT-116 colon -13.2%
inactive: BT-549 breast 25.3% | MDA-MB-435 melanoma 13.7% | SW-620 colon 10.6% | HCC-2998 colon 15.5% | KM12 colon 24.5%

Cn1cc2c(c1)-c1c(sc3nc(-c4ccc(NC(=O)Nc5cc(C(C)(C)C)on5)cc4)cn13)CC2
inactive: BT-549 breast 71.3% | MDA-MB-435 melanoma 51.9% | SW-620 colon 73% | MCF7 breast 15.6% | HCT-116 colon 39% | HCC-2998 colon 63.1% | KM12 colon 21.7%

CCN1C(=O)N(CC)C2SC(N/N=C/c3ccccc3F)=NC21 (stereo not given)
inactive: SW-620 colon 19% | MCF7 breast 16.2% | HCT-116 colon 13.6% | HCC-2998 colon 17.1% | KM12 colon 11.8%
active: BT-549 breast -20.1% | MDA-MB-435 melanoma -53.5%

COC[C@@]1(C)CC[C@]2(C)CC[C@]3(C)C(=CC[C@@H]4[C@@]5(C)CCCNC(C)(C)[C@@H]5CC[C@]43C)C2C1 (stereo not given in full)
inactive: BT-549 breast 87.4% | MDA-MB-435 melanoma 44.2% | SW-620 colon 53.2% | MCF7 breast 23.9% | HCT-116 colon 40.1% | HCC-2998 colon 58.8% | KM12 colon 61.4%

Oc1ccc(CSc2nnc(-c3ccc(Br)cc3)o2)c2cccnc12
inactive: BT-549 breast 43% | MDA-MB-435 melanoma 29.3% | SW-620 colon 17.7% | MCF7 breast 16% | HCT-116 colon 23% | HCC-2998 colon 44.9% | KM12 colon 19.1%

COc1ccc(Cn2cc3c(c2-c2cc(OC)c(OC)c(OC)c2)CCCc2cnoc2-3)cc1
inactive: BT-549 breast 63.3% | SW-620 colon 25.6% | MCF7 breast 11.5% | HCT-116 colon 19% | HCC-2998 colon 32.4% | KM12 colon 29%

C=C(C)[C@@H]1CC[C@]2(C(=O)ON)CC[C@]3(C)[C@H](CC[C@@H]4[C@@]5(C)C/C(=C/c6ccc(Br)cc6)C(=O)C(C)(C)[C@@H]5CC[C@]43C)[C@@H]12
inactive: BT-549 breast 96.9% | MDA-MB-435 melanoma 81.1% | SW-620 colon 81.7% | MCF7 breast 44.9% | HCT-116 colon 48.6% | HCC-2998 colon 82.9% | KM12 colon 69.9%

COc1cc(C(=O)c2cc(C(C)=O)c3c4ccccc4ccn23)cc(OC)c1OC
active: MDA-MB-435 melanoma 5.4%
inactive: BT-549 breast 59% | SW-620 colon 44.5% | MCF7 breast 34.2% | HCT-116 colon 42.2% | HCC-2998 colon 62.9% | KM12 colon 43.9%

CCNC(=O)Oc1ccc(/C(=C(/C)c2ccccc2)c2ccc(OCCN3CCCC3)cc2)cc1
inactive: BT-549 breast 70.4% | MDA-MB-435 melanoma 81.6% | SW-620 colon 80.3% | MCF7 breast 26.9% | HCT-116 colon 38.3% | HCC-2998 colon 93.4% | KM12 colon 81.8%

COc1ccc([C@@H]2[C@@H](O)C(=O)N2c2cc(OC)c(OC)c(OC)c2)cc1Cl
active: BT-549 breast -9.18% | MDA-MB-435 melanoma -8.49% | HCT-116 colon 2.44% | HCC-2998 colon 8.34%
inactive: SW-620 colon 17.9% | MCF7 breast 11.5% | KM12 colon 13.2%

Cc1ccc(/C=C/CC(=O)Nc2ccc(C(=O)Nc3ccc(F)cc3N)cc2)cn1
inactive: BT-549 breast 73% | MDA-MB-435 melanoma 47.2% | SW-620 colon 46.3% | MCF7 breast 39.6% | HCT-116 colon 39% | HCC-2998 colon 64.6% | KM12 colon 75.2%
